# Compounds with a hit are over-represented: about 4.1% of the library has one in this group of screens.
# DAX1 inh-1: DAX1 (NR0B1) inhibitors, primary screen, cell-based, HEK293, Gal4-DAX1, luciferase luminescence; Nuclear receptor subfamily 0 group B member 1 (Homo sapiens), P51843; HEK293 Gal4-DAX1 luciferase reporter; inhibition, % at 6.75 µM; 0.99% of 340,000 active; AID 504766, 2011;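 active = inhibition above the mean over all tested compounds plus 3 SD, cut at about 4.2% in these data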;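 also: 0% = DAX1-transfected cells with DMSO and 100% = empty-vector control cells with DMSO; inhibition shows as a rise in luminescence from relieved DAX1 repression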
# Target sequence (P51843 207-470 limits assumed): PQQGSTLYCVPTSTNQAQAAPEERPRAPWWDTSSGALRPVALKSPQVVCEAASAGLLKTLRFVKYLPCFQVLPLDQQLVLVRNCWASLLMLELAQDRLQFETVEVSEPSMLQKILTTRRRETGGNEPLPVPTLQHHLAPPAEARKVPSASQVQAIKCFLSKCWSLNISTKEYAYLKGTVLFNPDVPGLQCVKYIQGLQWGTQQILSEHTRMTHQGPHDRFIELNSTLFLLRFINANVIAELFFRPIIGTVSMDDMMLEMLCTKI
# hcDAF12 agonist: H. contortus DAF-12 nuclear receptor activators, primary screen, cell-based, luminescence, HEK293, lit1-tk-luc reporter; HEK293 hcDAF-12 lit1-tk-luc reporter; 0% DMSO, 100% Δ7-dafachronic acid; activation, % at 6.8 µM; 1.4% of 370,000 active; AID 652067, 2013;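 active = activation above the mean of all tested compounds plus 3 SD, cut at about 5.5% in these data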;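 also: 100% = response to 3 µM Δ7-dafachronic acid high control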
# hgDAF12 agonist: H. glycines DAF-12 receptor agonists, primary screen, cell-based, luminescence, HEK293, GAL4 fusion, UAS-luciferase; Nuclear hormone receptor DAF-12 (Heterodera glycines), GAL4 fusion; HEK293 GAL4-hgDAF12 UAS-luciferase reporter, agonist luminescence; normalized to butyrate control; activation, % at 6.8 µM; 1.8% of 370,000 active; AID 687014, 2013;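 active = activation above a cutoff set at the mean of all screened compounds plus 3 SD, cut at about 10% in these data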;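 also: 0% = DMSO wells and 100% = sodium butyrate wells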
# DAX1 inh-2: DAX1 (NR0B1) inhibitors on StAR promoter, primary screen, cell-based, luminescence, SF-1 (NR5A1), full-length DAX-1. HEK293T StAR-luciferase reporter, SF-1/DAX-1 repression relief. 1.1% of 370,000 active. inhibition, % at 6.8 µM;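 active = inhibition above the mean over all tested compounds plus 3 SD, cut at about 3.6% in these data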;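 also: 0% = DAX-1 cells with DMSO and 100% = cells lacking DAX-1 with DMSO; higher inhibition means more luminescence from relief of DAX-1 repression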
# ssDAF12 agonist: S. stercoralis DAF-12 nuclear receptor activators, primary screen, cell-based, luminescence, HEK293, GRIP1 co-expression, lit1-tk-luc | Nuclear hormone receptor DAF-12 (Strongyloides stercoralis) | HEK293 ssDAF-12/GRIP1 lit1-tk-luc reporter; % of 3 µM dafachronic acid response | activation, % at 6.8 µM | 1% of 370,000 active | AID 652126, 2013;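 active = activation above the mean over all tested compounds plus 3 SD, cut at about 0.9% in these data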;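 also: 0% = DMSO-only wells and 100% = 3 µM delta7-dafachronic acid wells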
# * = called active by the depositor; . = no result given.
SMILES,DAX1 inh-1,hcDAF12 agonist,hgDAF12 agonist,DAX1 inh-2,ssDAF12 agonist
Cc1ccc(NC(=S)NC(=O)c2ccc(-c3ccc(Cl)cc3)o2)c(O)c1,1,3,2,0,2.5*
N#C/C(=C\c1ccc(O)c([N+](=O)[O-])c1)c1nc2ccccc2s1,-1,3,2,0,-1
O=S(=O)(O)c1cc2oc(-c3ccccc3)nc2c2ccccc12,0,5.8*,2,0,0
O=C(CNC(=O)c1ccc(N2C(=O)c3ccccc3C2=O)cc1)OCC(=O)c1ccc(Cl)cc1,-1,-1,-1,0,1.7*
Cc1cc(N2CCOCC2)ccc1/C=C1\SC(=O)N(C(C)C)C1=O,5.6*,0,4,0,-2
O=C(NC1CCCCC1)c1ccc2c(c1)S(=O)(=O)c1ccccc1C2=O,5.0*,-1,2,0,-1
CN(C)C(=O)c1cccc(-c2cnc3c(NC=O)cc(-c4ccccc4Cl)cn23)c1,.,-2,12*,3,-1
CC(C)C[C@H]1COc2cc(Br)ccc2S(=O)(=O)N1Cc1ccc(Cl)cc1,.,3,1,-2,-1
CCOC1=C2[C@@H](CN(S(=O)(=O)c3ccc(C)cc3)[C@H]2c2ccccc2F)[C@H]2C(=O)N(C3CCCCC3)C(=O)[C@H]2C1,.,1,1,1,-1
CCOC(=O)c1ccc2[nH]c3ccccc3c2c1,8.0*,3,11*,1,0
COc1ccc(CCC(=O)Nc2sccc2C#N)cc1,.,2,12*,3,0
Cc1cccc(NC(=O)CSc2nc3sc(C)cc3c(=O)n2C)c1,0,-2,3,-2,-2
C(=C\c1nc(-c2ccncc2)no1)/c1ccccc1,2,5,10,2,0
Cc1occc1C(=O)Nc1ccc2c(c1)OCO2,1,1,6,1,0
COc1cccc(C(=O)Nc2nnc(C3CCCO3)s2)c1 (centres undefined),2,2,9,2,1.0*
O=C(NC(Cc1c[nH]c2ccccc12)C(=O)O)c1cccc(S(=O)(=O)N2CCCCC2)c1 (centres undefined),0,5.7*,1,0,-1
COc1cccc(N2C(=O)C(c3ccccc3)=C(c3nc4ccccc4s3)C2NC(C)=O)c1 (centres undefined),0,0,-1,0,-1
Nc1ccc(Oc2ccc3nc(-c4ccccc4)c(-c4ccccc4)nc3c2)cc1,-1,0,2,-1,-1
COc1ccc(NC(=O)c2cc(C3CCCCN3C(=O)c3ccc4c(c3)CCO4)on2)c(C)c1 (centres undefined),.,-1,-4,0,-2
CC(=O)c1ccc(NC(=O)C2CCCN2S(=O)(=O)c2ccc(F)cc2)cc1 (centres undefined),-1,-3,2,0,-2
O=C(CSc1nnc(-c2cccs2)n1-c1cccc(Cl)c1)c1cccc2c1OCCO2,6.1*,-1,1,0,-1
O=C(Nc1cccnc1)c1cc(S(=O)(=O)N2CCCCC2)c(Cl)cc1Cl,-1,-2,0,0,-1
Cc1nn(-c2ccccc2)c2c1C(c1ccc(O)c(O)c1)N1C(=N2)C(Nc2ccccc2)=Nc2ccccc21 (centres undefined),4.3*,-1,-1,0,-1
CC(=O)[C@@]1(O)Cc2c(O)c3c(c(O)c2[C@H](O[C@H]2C[C@H](N)[C@H](O)[C@H](C)O2)C1)C(=O)c1ccccc1C3=O,.,4,-5,-14,3.6*
O=C(O)c1ccc(-c2ccccc2Cl)o1,2,-1,-3,-1,-1
SMILES,DAX1 inh-1,hcDAF12 agonist,hgDAF12 agonist,DAX1 inh-2,ssDAF12 agonist
COc1ccccc1-n1c(Cc2cccc3ccccc23)nnc1SCC(=O)O,.,-1,3,1,-1
O=C1/C(=C\c2ccncc2)CCc2ccccc21,0,0,3,0,-1
O=C(N/N=C/c1cc(Br)c(O)c(Br)c1)C1CC1,-1,-2,4,0,-1
O=C1C(Nc2ccccc2)=C/C(=N/S(=O)(=O)c2cccs2)c2ccccc21,-6,.,.,.,.
CCOc1ccc(NC(=O)CCNS(=O)(=O)c2ccc3c(c2)oc(=O)n3C)cc1,0,5.9*,1,-2,-1
Cc1ccc(NC(=S)NC(=O)C2CC2)c(C)c1,1,3,7,4.0*,0
COCCN(Cc1cc2cc(C)ccc2n2nnnc12)C(=S)Nc1ccc(C)cc1,4.6*,-1,2,0,-1
CC(C)C(NC(=O)CN(c1ccc2c(c1)OCCO2)S(=O)(=O)c1ccccc1)C(C)C,1,0,0,0,-2
CCc1nnc(NC(=O)Cc2ccc(OC)c(OC)c2)s1,5.1*,-2,-3,0,-2
Nc1[nH]c(C(=O)c2ccc(Br)cc2)c(-c2ccc(Br)cc2)c1C(=O)NCCc1c[nH]c2ccccc12,.,1,2,0,0
O=C(NCc1ccncc1)c1nc(-c2cccs2)no1,0,-2,0,-1,-1
CN(CC(=O)Nc1ccc(N2CCOCC2)cc1)C(=O)c1cc(F)c(F)cc1Cl,-1,0,2,3,-1
CCOC(=O)C1=C(C(=O)OCC)C2N(Cc3ccc(C#N)cc3)c3ccccc3[C@@]23C[C@@H](C(=O)OC)N(S(=O)(=O)c2ccc(OC)cc2)C3=N1 (some centres undefined),.,2,3,2,0
C=CCN(CC#Cc1ccc(OC)cc1)CC=C,.,0,-1,-1,-1
CCc1nccn1CCC(=O)N1CCCC(N2CCN(c3ccccc3C)CC2)C1 (centres undefined),0,1,1,-1,-1
Cc1ccc(CNC(=O)c2cc3c(-c4ccc(Cl)cc4)nn(C)c3s2)o1,1,5,0,0,1.6*
COc1ccccc1C(=O)NNC(=O)CCC(=O)NCc1ccccc1,1,5.7*,2,0,0
Cc1noc(C)c1C(=O)NC(Cc1c[nH]c2ccccc12)C(=O)O (centres undefined),1,3,-1,-1,1.2*
Cc1cc2c(cc1C)CN(c1ccccc1)C2,3,5,12*,2,0
O=C(NCc1cccs1)c1noc2c1CCCCC2,1,0,10*,1,-1
COc1ccc(N(CC(=O)NCCSCc2ccccc2Cl)S(C)(=O)=O)cc1Cl,-2,-1,-4,-1,-2
Cc1nc(N)nc(COc2ccccc2)n1,8.4*,4,7,1,-1
CCCCn1nnnc1C(c1cc2ccccc2o1)N(CCC#N)Cc1ccccc1 (centres undefined),.,0,1,-1,-1
CN1CCN(C(=S)c2ccc(-c3cccc(Cl)c3Cl)o2)CC1,2,4,12*,3,0

# Compound activity from PubChem.
